Experimental data: the supplement of paper PMC11732987, “Enantioselective OTUD7B fragment discovery through chemoproteomics screening and high-throughput optimisation” (Communications Chemistry, 2025)

Assays:
Assay in all cases: log2 ratio of Biotin-Ahx-Ub-VS probe labelling (fragment/DMSO); higher = less target engagement (more negative = stronger competition), active = hit call of the paper (q ≤ 0.05, log2 ratio ≤ -1)
Conditions in all cases: compound concentration: 200 uM; treatment time: 3 h
ALG13 = molecular target: T1, ALG13 (UniProt Q9NP73)
T1 sequence (whole entry): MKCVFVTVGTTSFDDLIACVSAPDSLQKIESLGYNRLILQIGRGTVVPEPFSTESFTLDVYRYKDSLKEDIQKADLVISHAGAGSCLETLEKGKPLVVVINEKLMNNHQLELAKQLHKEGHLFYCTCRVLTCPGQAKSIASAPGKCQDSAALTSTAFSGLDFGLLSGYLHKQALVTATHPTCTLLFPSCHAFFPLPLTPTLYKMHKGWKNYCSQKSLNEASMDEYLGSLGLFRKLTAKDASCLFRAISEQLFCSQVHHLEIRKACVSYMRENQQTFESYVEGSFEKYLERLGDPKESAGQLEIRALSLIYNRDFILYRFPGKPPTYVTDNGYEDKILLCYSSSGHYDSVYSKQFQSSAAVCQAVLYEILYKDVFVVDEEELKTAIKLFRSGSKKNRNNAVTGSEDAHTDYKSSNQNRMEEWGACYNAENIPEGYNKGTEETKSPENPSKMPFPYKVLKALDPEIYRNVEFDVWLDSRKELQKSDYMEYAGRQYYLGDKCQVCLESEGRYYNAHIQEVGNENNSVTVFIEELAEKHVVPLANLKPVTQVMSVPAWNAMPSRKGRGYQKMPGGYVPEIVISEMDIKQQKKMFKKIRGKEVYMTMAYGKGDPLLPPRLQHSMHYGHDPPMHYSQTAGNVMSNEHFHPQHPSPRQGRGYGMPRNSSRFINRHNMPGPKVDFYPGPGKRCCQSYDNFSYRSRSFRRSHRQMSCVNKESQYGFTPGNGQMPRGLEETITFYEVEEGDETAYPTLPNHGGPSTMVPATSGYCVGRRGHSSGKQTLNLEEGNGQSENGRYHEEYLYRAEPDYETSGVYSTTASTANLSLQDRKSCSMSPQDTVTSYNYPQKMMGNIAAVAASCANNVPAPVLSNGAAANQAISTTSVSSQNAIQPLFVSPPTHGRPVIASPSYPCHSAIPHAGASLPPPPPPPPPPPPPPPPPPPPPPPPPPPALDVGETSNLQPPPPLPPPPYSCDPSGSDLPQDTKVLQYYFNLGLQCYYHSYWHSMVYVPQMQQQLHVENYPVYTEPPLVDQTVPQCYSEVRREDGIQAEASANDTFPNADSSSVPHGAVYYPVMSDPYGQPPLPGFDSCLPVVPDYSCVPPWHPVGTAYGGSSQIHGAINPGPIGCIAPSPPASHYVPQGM
In short: (§1)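 HEK293T lysate (495 µg per sample, in Tris/CHAPS/IGEPAL buffer with protease inhibitors) was exposed in triplicate for 3 h to fragment at 200 µM or to vehicle, then to Biotin-Ahx-Ub-VS at 0.5 µM final for 1 h. Labelled DUBs were enriched on NeutrAvidin, digested with LysC and trypsin, and analysed by diaPASEF LC-MS/MS. Spectronaut label-free quantities were normalised to the global median, and values are average log2 ratios of fragment over vehicle from an unpaired t-test. Only proteins with ≥2 unique peptides were used.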

ATXN3 = ATXN3 (UniProt P54252)
ATXN3, sequence (P54252 whole entry): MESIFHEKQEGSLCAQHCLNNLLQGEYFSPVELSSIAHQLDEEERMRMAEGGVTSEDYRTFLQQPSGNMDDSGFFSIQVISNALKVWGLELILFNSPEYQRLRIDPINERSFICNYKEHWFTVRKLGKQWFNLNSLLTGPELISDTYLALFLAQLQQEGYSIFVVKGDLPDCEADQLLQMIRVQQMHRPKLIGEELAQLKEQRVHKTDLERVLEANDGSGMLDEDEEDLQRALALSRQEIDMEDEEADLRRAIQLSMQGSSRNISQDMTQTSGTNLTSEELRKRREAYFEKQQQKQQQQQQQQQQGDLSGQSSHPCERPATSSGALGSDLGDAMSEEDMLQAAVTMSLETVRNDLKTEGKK
In short: as §1

BAP1 = molecular target: T2, BAP1 (UniProt Q92560)
T2 sequence (whole entry): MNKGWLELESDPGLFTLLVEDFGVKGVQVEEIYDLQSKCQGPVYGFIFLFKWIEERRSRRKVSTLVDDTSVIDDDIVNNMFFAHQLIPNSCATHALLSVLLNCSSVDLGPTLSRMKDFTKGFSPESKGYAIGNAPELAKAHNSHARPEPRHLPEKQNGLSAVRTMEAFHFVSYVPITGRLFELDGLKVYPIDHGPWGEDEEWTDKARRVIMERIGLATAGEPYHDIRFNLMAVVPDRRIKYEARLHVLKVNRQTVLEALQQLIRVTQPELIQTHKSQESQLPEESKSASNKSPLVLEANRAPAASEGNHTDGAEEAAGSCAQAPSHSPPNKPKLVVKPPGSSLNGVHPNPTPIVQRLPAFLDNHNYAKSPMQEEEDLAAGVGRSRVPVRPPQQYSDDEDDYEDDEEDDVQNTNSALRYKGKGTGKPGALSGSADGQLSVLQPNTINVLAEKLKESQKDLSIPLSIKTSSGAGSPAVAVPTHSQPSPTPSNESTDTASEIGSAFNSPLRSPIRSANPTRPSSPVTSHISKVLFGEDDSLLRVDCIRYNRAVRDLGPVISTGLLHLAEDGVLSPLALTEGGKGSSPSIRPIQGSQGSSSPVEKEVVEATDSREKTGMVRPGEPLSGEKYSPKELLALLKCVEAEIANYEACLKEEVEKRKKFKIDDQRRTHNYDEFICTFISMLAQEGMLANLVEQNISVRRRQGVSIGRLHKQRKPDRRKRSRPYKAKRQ
In short: as §1

EIF3F = EIF3F (UniProt O00303)
EIF3F, sequence (O00303 whole entry): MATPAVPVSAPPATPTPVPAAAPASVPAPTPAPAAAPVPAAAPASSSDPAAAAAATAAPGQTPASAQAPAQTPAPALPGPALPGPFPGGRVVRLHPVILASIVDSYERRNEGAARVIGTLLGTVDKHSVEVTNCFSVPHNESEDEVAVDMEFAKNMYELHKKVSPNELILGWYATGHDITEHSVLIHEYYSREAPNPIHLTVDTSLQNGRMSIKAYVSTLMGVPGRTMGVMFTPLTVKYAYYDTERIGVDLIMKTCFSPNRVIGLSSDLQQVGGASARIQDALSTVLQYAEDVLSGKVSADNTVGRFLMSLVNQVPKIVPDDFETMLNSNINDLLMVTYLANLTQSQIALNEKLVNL
In short: as §1

EIF3H = EIF3H (UniProt O15372)
EIF3H, sequence (O15372 whole entry): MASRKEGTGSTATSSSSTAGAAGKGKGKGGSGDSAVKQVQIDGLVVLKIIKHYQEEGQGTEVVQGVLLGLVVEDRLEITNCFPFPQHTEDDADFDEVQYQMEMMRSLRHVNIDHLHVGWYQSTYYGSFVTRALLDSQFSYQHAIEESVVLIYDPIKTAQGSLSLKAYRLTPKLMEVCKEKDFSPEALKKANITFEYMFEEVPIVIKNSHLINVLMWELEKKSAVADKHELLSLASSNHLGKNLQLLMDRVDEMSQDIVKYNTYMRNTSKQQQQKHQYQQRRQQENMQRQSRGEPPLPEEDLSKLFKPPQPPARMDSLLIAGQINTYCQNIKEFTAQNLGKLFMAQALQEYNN
In short: as §1

FAM105A = molecular target: T3, FAM105A (UniProt Q9NUU6)
T3 sequence (whole entry): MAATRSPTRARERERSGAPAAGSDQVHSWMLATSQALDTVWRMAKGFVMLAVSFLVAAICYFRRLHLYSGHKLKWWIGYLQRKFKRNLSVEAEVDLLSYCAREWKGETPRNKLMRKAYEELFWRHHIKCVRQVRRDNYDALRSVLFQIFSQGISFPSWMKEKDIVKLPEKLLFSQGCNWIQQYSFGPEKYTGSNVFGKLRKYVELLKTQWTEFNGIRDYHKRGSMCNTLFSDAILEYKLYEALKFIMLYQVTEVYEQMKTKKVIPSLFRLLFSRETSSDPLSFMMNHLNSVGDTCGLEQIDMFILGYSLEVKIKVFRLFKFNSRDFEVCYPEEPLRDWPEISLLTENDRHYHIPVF
In short: as §1

OTUB1 = OTUB1 (UniProt Q96FW1)
OTUB1, sequence (Q96FW1 whole entry): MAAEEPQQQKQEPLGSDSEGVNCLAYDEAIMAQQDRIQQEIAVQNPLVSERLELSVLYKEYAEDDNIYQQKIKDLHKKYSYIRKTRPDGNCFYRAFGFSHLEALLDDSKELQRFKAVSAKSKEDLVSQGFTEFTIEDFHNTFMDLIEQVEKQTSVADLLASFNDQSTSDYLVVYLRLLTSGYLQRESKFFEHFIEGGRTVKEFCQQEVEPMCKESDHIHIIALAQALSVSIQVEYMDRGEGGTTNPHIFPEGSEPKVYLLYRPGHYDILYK
In short: as §1

OTUD4 = molecular target: T4, OTUD4 (UniProt Q01804)
T4 sequence (whole entry): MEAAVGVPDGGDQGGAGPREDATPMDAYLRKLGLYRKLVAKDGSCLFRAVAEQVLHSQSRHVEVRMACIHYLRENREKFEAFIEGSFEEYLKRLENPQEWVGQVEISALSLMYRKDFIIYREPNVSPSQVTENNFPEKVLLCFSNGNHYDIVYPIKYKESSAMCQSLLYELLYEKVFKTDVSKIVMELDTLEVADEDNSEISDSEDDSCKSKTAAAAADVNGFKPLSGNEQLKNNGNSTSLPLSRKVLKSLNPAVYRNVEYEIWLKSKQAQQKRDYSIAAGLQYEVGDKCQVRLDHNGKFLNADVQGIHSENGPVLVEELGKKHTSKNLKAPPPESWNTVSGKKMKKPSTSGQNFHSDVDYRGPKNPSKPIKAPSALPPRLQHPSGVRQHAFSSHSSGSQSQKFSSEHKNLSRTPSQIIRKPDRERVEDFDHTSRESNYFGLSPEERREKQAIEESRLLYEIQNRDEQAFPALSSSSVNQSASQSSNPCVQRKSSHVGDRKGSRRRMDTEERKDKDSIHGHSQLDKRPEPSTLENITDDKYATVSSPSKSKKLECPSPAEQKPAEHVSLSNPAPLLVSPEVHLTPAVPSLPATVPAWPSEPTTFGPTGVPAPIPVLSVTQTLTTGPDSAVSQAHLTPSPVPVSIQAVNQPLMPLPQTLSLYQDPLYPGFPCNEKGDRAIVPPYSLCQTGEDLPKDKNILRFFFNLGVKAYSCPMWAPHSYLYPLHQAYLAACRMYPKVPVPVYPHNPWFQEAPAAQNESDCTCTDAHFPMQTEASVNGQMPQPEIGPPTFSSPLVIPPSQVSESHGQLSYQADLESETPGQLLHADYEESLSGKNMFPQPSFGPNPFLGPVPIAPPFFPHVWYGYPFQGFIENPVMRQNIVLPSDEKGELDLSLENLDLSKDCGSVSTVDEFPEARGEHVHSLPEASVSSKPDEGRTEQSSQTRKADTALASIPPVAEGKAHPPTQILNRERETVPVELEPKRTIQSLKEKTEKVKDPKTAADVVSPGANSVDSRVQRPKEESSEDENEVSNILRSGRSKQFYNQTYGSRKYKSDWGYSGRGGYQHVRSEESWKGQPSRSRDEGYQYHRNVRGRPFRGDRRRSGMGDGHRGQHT
In short: as §1

OTUD5 = molecular target: T5, OTUD5 (UniProt Q96G74)
T5 sequence (whole entry): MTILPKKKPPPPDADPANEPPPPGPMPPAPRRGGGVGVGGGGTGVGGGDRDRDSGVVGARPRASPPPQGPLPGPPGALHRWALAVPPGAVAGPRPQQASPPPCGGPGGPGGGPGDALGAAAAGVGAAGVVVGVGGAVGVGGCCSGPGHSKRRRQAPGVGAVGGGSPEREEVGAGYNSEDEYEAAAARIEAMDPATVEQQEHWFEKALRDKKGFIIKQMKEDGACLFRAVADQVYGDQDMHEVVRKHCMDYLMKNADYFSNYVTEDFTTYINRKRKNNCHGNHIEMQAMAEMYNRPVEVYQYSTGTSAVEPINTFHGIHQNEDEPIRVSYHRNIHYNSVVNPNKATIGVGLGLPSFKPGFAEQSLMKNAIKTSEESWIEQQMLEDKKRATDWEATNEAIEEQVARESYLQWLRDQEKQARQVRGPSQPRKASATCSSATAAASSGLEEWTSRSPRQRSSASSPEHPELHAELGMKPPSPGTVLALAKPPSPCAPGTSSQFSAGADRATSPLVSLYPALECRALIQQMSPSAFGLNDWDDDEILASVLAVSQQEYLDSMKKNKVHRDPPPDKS
In short: as §1

Measured: log2 ratio of Biotin-Ahx-Ub-VS probe labelling

O=C(CCl)N1CCC(OCc2ccccc2F)CC1
inactive: ALG13 -0.0579 | ATXN3 -0.708 | BAP1 -0.64 | EIF3F -0.319 | EIF3H -0.284 | FAM105A -0.178 | OTUB1 -0.00851 | OTUD4 -0.169 | OTUD5 -0.0801
